From PubChem BioAssay
Nrf2 ARE act: qHTS of Nrf2 Activators. AREc32 ARE-luciferase reporter (MCF7-derived line), luminescence, 24 h. Potency, µM (titrated, usually from 46.1 µM), actives largely listed as activators. hit rate 0.31% among 410,000. AID 624171, 2012; note: nearly all actives have a fitted effect of over 65% in size
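Quantitative high-throughput format: AREc32 reporter cells, 1000 per well, received compound by pin transfer and were incubated 24 hr at 37 deg C, 5% CO2, before Steady-Glo luminescence detection.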
Nrf2 block: Nrf2 qHTS screen for inhibitors; A549 ARE-Fluc reporter, luciferase luminescence, 18-24 h; Potency, µM (top dose mostly 46 µM), usual class: inhibitors; hit rate 2.1% among 360,000; note: nearly all actives have a fitted effect of over 60% in size
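In this cell-based qHTS, ARE-driven firefly luciferase in A549 cells reports Nrf2 activity; the luminescent signal after BugLite lysis is the measured value, with a prior CellTiter-Fluor read for cell health.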
p53 reactivator: qHTS assay for re-activators of p53 using a Luc reporter; H1299 p53-A138V BP100-luciferase reporter, luminescence, 24 h; Potency, µM (series often up to 92.2 µM), hits mostly activators; hit rate 0.063% among 320,000; AID 504706, 2011; note: nearly all actives have a fitted effect of over 45% in size
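p53-null H1299 cells stably carrying temperature-sensitive p53-A138V and a BP100-luciferase reporter were pinned with compounds (4-point, 1:5 series) and held 24 hrs at 37 deg C. Luminescence was read 10 min after detection reagent.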
miR-21 reporter: qHTS Assay for Modulators of miRNAs and/orActivators of miR-21 | AID 2288, 2010 | 340,000 tested, under 10 active | Potency, µM (titrated, usually from 38.3 µM), hits mostly activators | HeLa miR-21 FLuc reporter, luciferase, 48 h;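 note: miR-21 action dims this reporter so a rising signal means less miR-21 action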
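HeLa miR-21-FLuc reporter line, endogenous miR-21; 2000 cells/well in DMEM/10% FBS; compound titration up to ~40uM final, 48 h, 37 degree Celsius; luciferase detection reagent, 15 min lysis, CCD luminescence.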
A549 viability: Nrf2 qHTS screen for inhibitors: counterscreen for cytotoxicity. A549 ARE-Fluc cells, CellTiter-Fluor viability, 18-24 h. AID 504648, 2011. hit rate 0.16% among 390,000. Potency, µM (highest dose often 46 µM), hits mostly inhibitors
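A549 ARE_Fluc cells in 5% FBS OPTI-MEM were exposed to compounds in concentration-response for 18-24 h at 37 deg C. Viability was read by CellTiter-Fluor fluorescence (Ex 405/Em 525) after 30 min, before the luciferase read.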
ClpP mod: qHTS Assay for Activators of ClpP; ATP-dependent Clp protease proteolytic subunit (Bacillus subtilis (strain 168)), P80244; purified B. subtilis ClpP, FRET peptide cleavage, 20 min; Potency, µM (top dose mostly 57.5 µM); hit rate 1.9% among 340,000; active = well fitted falling curve with a large enough effect; inconclusive = small, poorly fitted or top-dose-only effect; inactive = no such curve, though single readings can be large or run the other way; note: the source files actives as falling curves though it sought activators and does not explain the sign; nearly all actives have a fitted effect of over 65% in size
Target sequence (P80244 whole entry, looked up): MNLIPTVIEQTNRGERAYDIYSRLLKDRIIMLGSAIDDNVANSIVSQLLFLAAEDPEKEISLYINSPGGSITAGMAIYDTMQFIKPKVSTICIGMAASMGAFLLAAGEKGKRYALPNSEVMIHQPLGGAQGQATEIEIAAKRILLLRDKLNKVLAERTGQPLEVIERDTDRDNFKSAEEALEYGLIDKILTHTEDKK
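FRET quenching reversal measured ClpP activation: 10 microg/mL B. subtilis ClpP at pH 8 with the FRET-FV decapeptide, read at 430 nm after 320 nm excitation. The 20-min minus 0-min signal was scaled between DMSO/no-enzyme wells and ADEP (5.8 microM final).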
Each line names hits and unclear results; the compound was inactive in the other large screens. This is a sample that favours compounds with a hit; in the whole collection about 3.7% have one here. Unless noted, calls come from the whole dose curve; as a rule, active = well fitted curve in the direction sought with a large enough effect; inconclusive = small, poorly fitted or top-dose-only effect, or another doubt; inactive = no such curve, though single readings can be large; an effect the other way counts as inactive or inconclusive.

CCOC(=O)c1[nH]c2cc3c(cc2c1NC(=O)CN1CCC2(CC1)OCCO2)OCO3	ClpP mod inconclusive
CC1(C(=O)NS(=O)(=O)c2ccc(Br)cc2)CCN1C(=O)Cc1cccs1 (stereo not given)	none (no result: Nrf2 block, p53 reactivator, miR-21 reporter, A549 viability)
CCn1c(C)cc2c(c1=O)C(c1ccncc1)C(C#N)=C(N)O2 (stereo not given)	none
Cc1nc(N2CCN(S(=O)(=O)c3ccc(F)cc3)CC2)c2c(-c3cccs3)csc2n1	Nrf2 block 16µM (no result: ClpP mod)
CN(C)CCNC(=O)c1ccc(Cn2c(SCc3ccc(F)cc3)nc3cccnc32)cc1	Nrf2 block inconclusive (no result: p53 reactivator)
Cc1cc(SCC(=O)N/N=C/c2ccc(O)cc2O)c(C)cc1Br	Nrf2 block 15µM
COCCCNC(=O)c1oc2c(c1C)-c1nn(Cc3ccc(Cl)cc3)cc1CC2	ClpP mod 32µM (no result: p53 reactivator)
O=C1CCCN2N=C(SCC(=O)Nc3cccc(Cl)c3)SC2=N1	none (no result: ClpP mod)
Cc1cccc(Cn2nnc3c(=O)[nH]c(C4CCCN(C(=O)c5ccccc5Cl)C4)nc32)c1 (stereo not given)	none (no result: p53 reactivator)
Cc1nn(-c2ccccc2)c(N2CCCC2)c1/C=N/Nc1ccc(S(=O)(=O)Nc2ccccc2)cc1[N+](=O)[O-]	Nrf2 block 8.2µM, A549 viability inconclusive
O=[N+]([O-])c1ccc(C[n+]2ccc(Cc3ccccc3)cc2)cc1	Nrf2 block inconclusive (no result: ClpP mod)
O=C(Cc1cccs1)NC1CC(=O)N(c2cccc(F)c2)C1 (stereo not given)	none (no result: Nrf2 block, p53 reactivator)
Nc1[nH]n2c(=O)c3c(nc2c1N=Nc1ccccc1)CCCC3	A549 viability 13µM (no result: Nrf2 block)
CCOC(=O)c1ccccc1N=N/C(C(C)=O)=C(/C)O	ClpP mod 28µM
N#Cc1nc(/C=C/c2ccc(F)cc2)oc1N1CCN(c2ccccc2)CC1	none (no result: p53 reactivator)
O=S1(=O)NC2CCCCCN2c2ccc(F)cc21 (stereo not given)	ClpP mod 28µM
Cc1ccc2occ(CC(=O)N(Cc3ccccc3Cl)C3CCS(=O)(=O)C3)c2c1 (stereo not given)	none (no result: p53 reactivator)
CCN(CC)c1ccc(NC(=O)CCS(=O)(=O)c2cc3c(cc2Cl)NC(=O)CO3)c(C)c1	Nrf2 block 16µM, A549 viability inconclusive (no result: p53 reactivator)
CN(C(=O)COc1ncnc2ccccc12)C1CCCCC1	ClpP mod 22µM (no result: miR-21 reporter)
Cc1sc2ncnc(N3CCC(C(=O)N(C)CC(=O)Nc4cccc(F)c4)CC3)c2c1C	none (no result: Nrf2 block, p53 reactivator, miR-21 reporter, A549 viability)
CCOc1cc2[nH]c(=O)n(CCC(=O)N3CCN(c4ccccc4OC)CC3)c(=O)c2cc1OCC	Nrf2 block inconclusive, ClpP mod inconclusive
Cc1cccc2c(=O)n3c(cc12)-c1[nH]c2ccccc2c1CC3	ClpP mod 14µM (no result: p53 reactivator, miR-21 reporter)
Cc1noc2ncnc(N3CCCCC3)c12	none
COc1cc2[nH]c(=O)n(CCC(=O)N3CCc4ccccc4C3)c(=O)c2cc1OC	ClpP mod 28µM
COc1cc2nc(NC3CCN(C)CC3)nc(NC3CCN(C)CC3)c2cc1OC	none (no result: Nrf2 ARE act, Nrf2 block, p53 reactivator, miR-21 reporter, A549 viability)
N#Cc1nc(Nc2ccc(-c3ccccc3)cc2)nc(NC2CCCC2)n1	Nrf2 block inconclusive (no result: Nrf2 ARE act, p53 reactivator, miR-21 reporter, ClpP mod)
CCOC(=O)c1[nH]c2ccc(OC)cc2c1NC(=O)CN1CCSCC1	ClpP mod 13µM
Nc1nc(N)c2c(Oc3ccc(F)cc3)cccc2n1	none (no result: Nrf2 ARE act, Nrf2 block, p53 reactivator, miR-21 reporter, A549 viability)
Cc1cc(C)c(S(=O)(=O)NCC(c2ccco2)N2CCc3ccccc3C2)c(C)c1 (stereo not given)	Nrf2 block inconclusive, ClpP mod inconclusive (no result: miR-21 reporter)
CCOc1ccc(CCNC(=O)Cn2c(-c3cccs3)cc3ccccc32)cc1OCC	ClpP mod 8.9µM (no result: p53 reactivator)
Cc1ccc(NC(=O)CCS(=O)(=O)c2cc3c(cc2Cl)NC(=O)CO3)cc1	none
Cc1ccc(NC(=S)Nc2ccc(C(C)C)cc2)cc1S(=O)(=O)N1CCCCCC1	Nrf2 block 12µM, A549 viability inconclusive
Cc1sc2ncnc(N3CCC(C(=O)N(C)CC(=O)Nc4ccc(Cl)c(C(F)(F)F)c4)CC3)c2c1C	Nrf2 block 10µM, A549 viability inconclusive (no result: miR-21 reporter, ClpP mod)
